Experimental data as given in PubChem BioAssay (Tox21).
Values joined by “and” are separate entries in the source; they are usually repeats but may differ in a detail not shown here. Identical values can stand only once. Records with an inconclusive call do not appear. A structure can be active in one record and inactive in another. Active and inactive are the calls of the source. Calls follow the shape of the dose curve; as a rule, active = well fitted curve in the direction sought with a large enough effect in the repeat runs; inconclusive = weak or mixed curves; inactive = no such curve, though single readings can be large; an effect the other way counts as inactive or inconclusive.

Tests used:
[1] = A CellTox Green Cytotoxicity Assay to monitor cytotoxicity in HepG2 cells - 32 hour (AID 1224883); also: nearly all actives have a fitted effect of over 50% in size; also: potency is read from the fitted curve at half-maximal effect
Summary of the method: (§1)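 HepG2 cells, 600/well, preincubated 5 h with CellTox Green dye, then exposed to Tox21 compounds in DMSO at 37 C for up to 40 h. Dead-cell DNA fluorescence read at the indicated time point.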

[2] = A CellTox Green Cytotoxicity Assay to monitor cytotoxicity in HEK293 cells - 8 hour (AID 1224884); also: nearly all actives have a fitted effect of over 35% in size
Summary of the method: (§2)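 HEK293 cells, 600/well, were preincubated 5 hours and then exposed to compounds at 37 C for up to 40 hours. A cell-impermeant cyanine dye staining dead-cell DNA was read by fluorescence at 0, 8, 16, 24, 32 and 40 h time points.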

[3] = qHTS RealTime-Glo MT Cell Viability Assay in HepG2 cells - 16 hour (AID 1224885); also: nearly all actives have a fitted effect of over 50% in size
Summary of the method: (§3)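 Compound treatment began 5 h after plating HepG2 cells (600/well) with NanoLuc luciferase and prosubstrate. Plates stayed at 37 C for 40 h; luminescence was captured at six time points, 0 h through 40 h.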

[4] = qHTS RealTime-Glo MT Cell Viability Assay in HEK293 cells - 24 hour (AID 1224886); also: nearly all actives have a fitted effect of over 50% in size; also: potency is read from the fitted curve at half-maximal effect; as to activity change, negative = cytotoxicity: top concentration of the series differs between compounds
Summary of the method: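 Quantitative high-throughput screen of the Tox21 10K library in HEK293: cells and RealTime-Glo reagents plated together, compound added at 5 h, luminescence monitored through 40 h at 37 C.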

[5] = qHTS RealTime-Glo MT Cell Viability Assay in HEK293 cells - 8 hour (AID 1224887); also: nearly all actives have a fitted effect of over 50% in size; also: potency is read from the fitted curve at half-maximal effect; as to activity change, negative = cytotoxicity: top concentration of the series differs between compounds
Summary of the method: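 600 cells/well were plated with the nonlytic NanoLuc/prosubstrate reagent, pre-incubated 5 h, then given 23 nL of compound in DMSO. Incubation at 37 C for 40 h, with luminescence from viable-cell-reduced substrate read repeatedly from 0 h.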

[6] = A CellTox Green Cytotoxicity Assay to monitor cytotoxicity in HEK293 cells - 16 hour (AID 1224888); also: nearly all actives have a fitted effect of over 35% in size
Summary of the method: as §2

[7] = qHTS RealTime-Glo MT Cell Viability Assay in HepG2 cells - 0 hour (AID 1224889); also: nearly all actives have a fitted effect of over 50% in size
Summary of the method: as §3

[8] = A CellTox Green Cytotoxicity Assay to monitor cytotoxicity in HepG2 cells - 8 hour (AID 1224890); also: nearly all actives have a fitted effect of over 45% in size; also: potency is read from the fitted curve at half-maximal effect
Summary of the method: as §1

[9] = qHTS assay to identify small molecule antagonists of the estrogen receptor alpha (ER-alpha) signaling pathway using the BG1 cell line in the presence of 0.1 nM 17-beta-estradiol - cell viability counter screen (AID 1259241); also: nearly all actives have a fitted effect of over 40% in size
Summary of the method: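 VM7Luc4E2 cells (endogenous full-length ER-alpha, 4xERE-luciferase), cultured 5 days in charcoal-stripped serum, exposed to compounds with 0.1 nM 17beta-estradiol (final) for 22 hr at 37C. Viability read in same wells as live-cell protease fluorescence after 30 min.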

[10] = qHTS assay to identify small molecule antagonists of the androgen receptor (AR) signaling pathway using the MDA cell line in the presence of 0.5 nM R1881 - cell viability counter screen (AID 1259242); also: nearly all actives have a fitted effect of over 45% in size
Summary of the method: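 MDA-kb2 cells (MMTV-luciferase, AR/GR responsive) were treated with compounds plus 0.5 nM R1881 (final) for 16 hr at 37C, 0% CO2. Viability was then read in the same wells as live-cell protease fluorescence (CellTiter-Fluor, 30 min).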
% is scaled to controls: 0 for no effect and ±100 for the full control effect.

CCc1c(Br)c(Br)c(Br)c(Br)c1Br
inactive: Potency [1] | Potency [2] | Potency [3] | Potency [4] | Potency [5] | Potency [6] | Potency [7] | Potency [8] | Potency [9] | Potency [10]

CCO[Si](C)(C)OCC
inactive: Potency [1] | Potency [2] | Potency [3] | Potency [4] | Potency [5] | Potency [6] | Potency [7] | Potency [8] | Potency [9] | Potency [10]

COC(=O)NCCC[Si](OC)(OC)OC
inactive: Potency [1] | Potency [2] | Potency [3] | Potency [4] | Potency [5] | Potency [6] | Potency [7] | Potency [8] | Potency [9] | Potency [10]

C#CC(O)CCC (stereo not given)
inactive: Potency [1] | Potency [2] | Potency [3] | Potency [4] | Potency [5] | Potency [6] | Potency [7] | Potency [8] | Potency [9] | Potency [10]

O=S(O)O
inactive: cytotoxicity increase [1] -11% [at 15.8 µM] | cytotoxicity increase [2] 0.551% [at 15.8 µM] | activity change, negative = cytotoxic [3] 2.97% [at 15.8 µM] | activity change, negative = cytotoxicity [4] 11.2% [at 15.8 µM] | activity change, negative = cytotoxicity [5] 3.5% [at 15.8 µM] | activity change [6] 1.02% [at 15.8 µM, stronger effect = higher value] | activity change, negative = cytotoxicity [7] -7.74% [at 15.8 µM] | cytotoxicity increase [8] -4.46% [at 15.8 µM] | activity change, negative = cytotoxicity [9] 0.521% [at 19 µM] | viability change, negative = cytotoxic [10] 4.5% [at 19 µM]

Brc1ccccn1
inactive: Potency [1] | Potency [2] | Potency [3] | Potency [4] | Potency [5] | Potency [6] | Potency [7] | Potency [8] | Potency [9] | Potency [10]

OCCCc1cccnc1
inactive: Potency [1] | Potency [2] | Potency [3] | Potency [4] | Potency [5] | Potency [6] | Potency [7] | Potency [8] | Potency [9] | Potency [10]

CCN1CCN(c2cc(-c3ccc(F)cc3)c3c(n2)CCCCCC3)CC1
inactive: cytotoxicity increase [1] 34% [at 15.8 µM] | cytotoxicity increase [2] -3.6% [at 15.8 µM] | activity change, negative = cytotoxic [3] -4% [at 15.8 µM] | activity change, negative = cytotoxicity [4] -6.43% [at 15.8 µM] | activity change, negative = cytotoxicity [5] 3.49% [at 15.8 µM] | activity change [6] 4.21% [at 15.8 µM, stronger effect = higher value] | activity change, negative = cytotoxicity [7] 21.1% [at 15.8 µM] | cytotoxicity increase [8] 2.47% [at 15.8 µM] | activity change, negative = cytotoxicity [9] 4.69% [at 19 µM] | viability change, negative = cytotoxic [10] 1.73% [at 19 µM]

[O]=[Zr]
inactive: Potency [1] | Potency [2] | Potency [3] | Potency [4] | Potency [5] | Potency [6] | Potency [7] | Potency [8] | Potency [9] | Potency [10]

O=S(=O)(O)CCCN1CCOCC1
inactive: Potency [1] | Potency [2] | Potency [3] | Potency [4] | Potency [5] | Potency [6] | Potency [7] | Potency [8] | Potency [9] | Potency [10]

Oc1c(Br)cc(Br)c2cccnc12
inactive: Potency [1] | Potency [2] | Potency [3] | Potency [4] | Potency [5] | Potency [6] | Potency [7] | Potency [8] | Potency [9] | Potency [10]

CCCCCCCCCCc1ccccc1
inactive: Potency [1] | Potency [2] | Potency [3] | Potency [4] | Potency [5] | Potency [6] | Potency [7] | Potency [8] | Potency [9] | Potency [10]

CCCCCCCCCCCCCCCCCO
inactive: cytotoxicity increase [1] 6.48% [at 15.8 µM] | cytotoxicity increase [2] -22.7% [at 15.8 µM] | activity change, negative = cytotoxic [3] 1.76% [at 15.8 µM] | activity change, negative = cytotoxicity [4] 0.271% [at 15.8 µM] | activity change, negative = cytotoxicity [5] 2.17% [at 15.8 µM] | activity change [6] -22.1% [at 15.8 µM, stronger effect = higher value] | activity change, negative = cytotoxicity [7] -0.0873% [at 15.8 µM] | cytotoxicity increase [8] 1.25% [at 15.8 µM] | activity change, negative = cytotoxicity [9] -2.67% [at 19 µM] | viability change, negative = cytotoxic [10] -1.99% [at 19 µM]

CCC(=O)CC(C)CC (stereo not given)
inactive: cytotoxicity increase [1] 8.4% [at 0.29 µM] | cytotoxicity increase [2] 19.1% [at 0.29 µM] | activity change, negative = cytotoxic [3] 0.759% [at 0.29 µM] | activity change, negative = cytotoxicity [4] -3.03% [at 0.29 µM] | activity change, negative = cytotoxicity [5] 3.45% [at 0.29 µM] | activity change [6] 10.7% [at 0.29 µM, stronger effect = higher value] | activity change, negative = cytotoxicity [7] 5.37% [at 0.29 µM] | cytotoxicity increase [8] 2.33% [at 0.29 µM] | activity change, negative = cytotoxicity [9] -17.1% [at 0.349 µM] | viability change, negative = cytotoxic [10] 2.57% [at 0.349 µM]

CC[N+](CC)(CC)Cc1ccccc1
inactive: Potency [1] | Potency [2] | Potency [3] | Potency [4] | Potency [5] | Potency [6] | Potency [7] | Potency [8] | Potency [9] | Potency [10]

CCNc1nc(NC(C)CC)nc(OC)n1 (stereo not given)
inactive: Potency [1] | Potency [2] | Potency [3] | Potency [4] | Potency [5] | Potency [6] | Potency [7] | Potency [8] | Potency [9] | Potency [10]

CCCCCCCOC(=O)c1ccc(O)cc1
active: Potency [1] 24.5 µM | Potency [4] 24.6 µM and 21.9 µM | Potency [5] 21.9 µM
inactive and 38.9 µM (active): Potency [8]
inactive: Potency [2] | Potency [3] | Potency [6] | Potency [7] | Potency [9] | Potency [10]
